Measurements: PubChem BioAssay (Tox21)
Inconclusive results are not listed. The source made the active and inactive calls. Unless noted, the call rests on the fitted dose curve; in most records, active means well fitted curve in the direction sought with a large enough effect in the repeat runs; inconclusive means weak or mixed curves; inactive means no such curve, though single readings can be large; an effect the other way counts as inactive or inconclusive.

Assays:
[1] = qHTS assay to identify small molecule agonists of the peroxisome proliferator-activated receptor delta (PPARd) signaling pathway - cell viability counter screen (AID 743211); further: nearly all actives have a fitted effect of over 55% in size
Method in brief: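 Read-out: CellTiter-Glo luminescence, 30 min RT, measured in the same wells as the beta-lactamase reporter. Cells: GeneBLAzer PPAR delta UAS-bla HEK293H, 3000 cells/well, compound exposure 17 h at 37C.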

[2] = target: Peroxisome proliferator-activated receptor delta (Homo sapiens) (UniProt Q03181); assay: qHTS assay to identify small molecule agonists of the peroxisome proliferator-activated receptor delta (PPARd) signaling pathway (AID 743212; calls by dose curve)
Method in brief: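 Tox21 library screened in GeneBLAzer PPARd UAS-bla HEK293H cells. After compound treatment at 37 C, a FRET-based beta-lactamase substrate was applied for 2 h and fluorescence recorded.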

[3] = qHTS assay to identify small molecule antagonists of the peroxisome proliferator-activated receptor delta (PPARd) signaling pathway - cell viability counter screen (AID 743213); further: nearly all actives have a fitted effect of over 50% in size
Method in brief: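 CellTiter-Glo was added to PPARd-bla HEK293H wells following 17 h compound treatment in the presence of 300 nM L165041. Luminescence was recorded after 30 min at room temperature.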

[4] = qHTS assay to identify small molecule agonists of the farnesoid-X-receptor (FXR) signaling pathway - cell viability counter screen (AID 743218); further: nearly all actives have a fitted effect of over 45% in size
Method in brief: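 Quantitative HTS counter screen measuring ATP-based viability via CellTiter-Glo luminescence in HEK 293T cells carrying a UAS-driven beta-lactamase reporter, after 16 h compound exposure at 37 C.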

[5] = qHTS assay to identify small molecule antagonists of the farnesoid-X-receptor (FXR) signaling pathway - cell viability counter screen (AID 743221; active means well fitted cell-killing curve with a large enough effect in the repeat runs, not every such curve was filed as active; further: nearly all actives have a fitted effect of over 50% in size)
Method in brief: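 HEK 293T FXR-bla cells, 5 h pre-incubation; compound + CDCA 50 uM final, 16 h, 37 C; beta-lactamase FRET read first, then CellTiter-Glo luminescence, 30 min RT.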

[6] = qHTS assay to identify small molecule agonists of the NFkB signaling pathway - cell viability counter screen (AID 1159515; calls by dose curve; further: series mostly up to about 61 µM; nearly all actives have a fitted effect of over 55% in size)
Method in brief: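 Tox21 library compounds were tested for cytotoxicity against NFkB-bla ME-180 cells during a 5 hr exposure at 37 C. CellTiter-Glo luminescence served as the viability read-out.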

[7] = qHTS assay to identify small molecule agonists of the endoplasmic reticulum stress response signaling pathway (AID 1159516; active means well fitted activation curve with a large enough effect in the signal ratio in the repeat runs, not every such curve was filed as active; the % refers to the signal ratio)
Method in brief: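 Fluorescence at 460 and 530 nm (405 nm excitation) reports beta-lactamase from an ER stress response element in HeLa cells treated 5 hr at 37 C.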

[8] = qHTS assay to identify small molecule agonists of the endoplasmic reticulum stress response signaling pathway - cell viability counter screen (AID 1159517; calls by dose curve; further: series mostly up to about 61 µM; nearly all actives have a fitted effect of over 50% in size)
Method in brief: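 In parallel with the ESRE reporter read, cytotoxicity was scored by CellTiter-Glo luminescence (30 min, room temperature) on HeLa ESRE-bla cells dosed for 5 hr.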

[9] = qHTS assay to identify small molecule antagonists of the retinoid-related orphan receptor gamma (ROR-gamma) signaling pathway - cell viability counter screen (AID 1159520); further: nearly all actives have a fitted effect of over 50% in size
Method in brief: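 Tet-on ROR gamma CHO cells were given compounds for 2 hr, then doxycycline hyclate at 1 uM final, and incubated 16 hr at 37 C. Viability was measured as ATP content by CellTiter-Glo luminescence.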

[10] = target: Nuclear receptor ROR-gamma (Homo sapiens) (UniProt P51449); assay: qHTS assay to identify small molecule antagonists of the retinoid-related orphan receptor gamma (ROR-gamma) signaling pathway (AID 1159521)
Method in brief: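 Luminescence readout (ONE-Glo, 30 min RT) after 16 h doxycycline induction; loss of signal scored as antagonism. CHO cells with TET-inducible RORγ and RORE-LUC reporter; compounds added 2 h before 1 uM final doxycycline.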

[11] = qHTS assay to identify small molecule agonists of the AP-1 signaling pathway - cell viability counter screen (AID 1159525; calls by dose curve; further: nearly all actives have a fitted effect of over 55% in size)
Method in brief: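 Same-well cytotoxicity counter screen of the Tox21 10K library in ME-180 cells. The readout is ATP-dependent luminescence after 5 h compound treatment. Data are normalised to DMSO and tetra n-octyl ammonium bromide controls.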

[12] = qHTS assay to identify small molecule agonists of the AP-1 signaling pathway (AID 1159526; calls by dose curve)
[13] = target: Peroxisome proliferator-activated receptor delta (Homo sapiens) (UniProt Q03181); assay: qHTS assay to identify small molecule antagonists of the peroxisome proliferator-activated receptor delta (PPARd) signaling pathway (AID 743215; active means well fitted inhibition curve with a large enough effect in the signal ratio in the repeat runs, not every such curve was filed as active; the % refers to the signal ratio;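 further: cells stimulated with agonist L165041 at 300 nM final during compound exposure; series mostly up to about 62 µM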)
Method in brief: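 Here, a reporter line (HEK293H, beta-lactamase under a UAS) measures PPARd signaling. Compounds are tested against agonist L165041 at 300 nM final concentration over 17 h at 37 C, with fluorescence read after substrate.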

[14] = target: Vitamin D3 receptor (Homo sapiens) (UniProt P11473); assay: qHTS assay to identify small molecule agonists of the vitamin D receptor (VDR) signaling pathway (AID 743222; calls by dose curve)
Method in brief: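 Tox21 cell reporter format: VDR-bla line, 16 h compound exposure in 5% CO2 at 37C, then fluorescence intensity after 2 h with LiveBLAzer B/G FRET substrate.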

[15] = target: Vitamin D3 receptor (Homo sapiens) (UniProt P11473); assay: qHTS assay to identify small molecule antagonists of the vitamin D receptor (VDR) signaling pathway (AID 743223; active means well fitted inhibition curve with a large enough effect in the signal ratio in the repeat runs, not every such curve was filed as active; the % refers to the signal ratio)
Method in brief: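 Beta-lactamase reporter read-out: FRET substrate fluorescence after 2 h at room temperature, following 16 h exposure of VDR-bla cells to test compound plus 3 nM (final) 1alpha,25-dihydroxyvitamin D3 agonist at 37C.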

[16] = qHTS assay to identify small molecule agonists of the vitamin D receptor (VDR) signaling pathway - cell viability counter screen (AID 743224)
Method in brief: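 CellTiter-Glo viability readout on VDR-bla cells, measured after 16 h of compound treatment at 37C in the same wells.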

[17] = qHTS assay to identify small molecule antagonists of the vitamin D receptor (VDR) signaling pathway - cell viability counter screen (AID 743225); further: nearly all actives have a fitted effect of over 50% in size
Method in brief: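 Viability counter screen run in the same wells as the beta-lactamase reporter assay: HEK 293T VDR-UAS-bla cells, 16 h compound exposure at 37C with 3 nM (final) 1-alpha,25-dihydroxyvitamin D3. CellTiter-Glo luminescence, 30 min, room temperature.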

[18] = target: Retinoic acid receptor RXR-alpha (Homo sapiens) (UniProt P19793); assay: qHTS assay to identify small molecule agonists of the RXR signaling pathway (AID 1159527; calls by dose curve; further: nearly all actives have a fitted effect of over 35% in size)
Method in brief: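 Agonist mode; 9-cis retinoic acid positive control. HEK 293T UAS-bla reporter cells, 2% charcoal-stripped FBS, 16 hr compound exposure at 37 C/5% CO2. LiveBLAzer B/G FRET substrate 2 hr RT; ex 405, em 460/530 nm.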

[19] = target: Bile acid receptor (Homo sapiens) (UniProt Q96RI1); assay: qHTS assay to identify small molecule antagonists of the farnesoid-X-receptor (FXR) signaling pathway (AID 743217; active means well fitted inhibition curve with a large enough effect in the signal ratio in the repeat runs, not every such curve was filed as active; the % refers to the signal ratio)
Method in brief: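 Test compounds are pin-transferred onto FXR-bla HEK 293T cells, then chenodeoxycholic acid is added at 50 uM final. After 16 h at 37 °C, LiveBLAzer B/G substrate is applied for 2 h at room temperature and fluorescence read.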

[20] = target: Bile acid receptor (Homo sapiens) (UniProt Q96RI1); assay: qHTS assay to identify small molecule agonists of the farnesoid-X-receptor (FXR) signaling pathway (AID 743220; active means well fitted activation curve with a large enough effect in the signal ratio in the repeat runs, not every such curve was filed as active; the % refers to the signal ratio)
Method in brief: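 FXR-UAS-bla HEK 293T cells carrying a UAS-driven beta-lactamase reporter were plated for 5 h at 37C/5% CO2, then exposed to DMSO-dissolved Tox21 10K compounds for 16 h at 37C. A LiveBLAzer B/G FRET substrate was loaded for 2 h at room temperature before fluorescence reading.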

Measured: Potency

Chain of Retinoic acid receptor RXR-alpha (Homo sapiens) (P19793 whole entry, looked up): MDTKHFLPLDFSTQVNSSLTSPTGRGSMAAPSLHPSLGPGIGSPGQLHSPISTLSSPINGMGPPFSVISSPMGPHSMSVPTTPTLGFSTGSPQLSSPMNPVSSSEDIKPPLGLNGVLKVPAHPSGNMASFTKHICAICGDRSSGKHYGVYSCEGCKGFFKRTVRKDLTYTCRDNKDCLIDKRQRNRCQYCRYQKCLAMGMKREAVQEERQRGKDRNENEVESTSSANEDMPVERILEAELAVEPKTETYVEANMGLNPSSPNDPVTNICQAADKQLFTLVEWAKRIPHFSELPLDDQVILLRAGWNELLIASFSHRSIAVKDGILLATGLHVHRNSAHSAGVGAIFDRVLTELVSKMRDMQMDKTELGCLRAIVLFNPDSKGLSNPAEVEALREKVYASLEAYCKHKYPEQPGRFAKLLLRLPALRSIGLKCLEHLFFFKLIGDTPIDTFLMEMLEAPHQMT
Chain of Vitamin D3 receptor (Homo sapiens) (P11473 whole entry, looked up): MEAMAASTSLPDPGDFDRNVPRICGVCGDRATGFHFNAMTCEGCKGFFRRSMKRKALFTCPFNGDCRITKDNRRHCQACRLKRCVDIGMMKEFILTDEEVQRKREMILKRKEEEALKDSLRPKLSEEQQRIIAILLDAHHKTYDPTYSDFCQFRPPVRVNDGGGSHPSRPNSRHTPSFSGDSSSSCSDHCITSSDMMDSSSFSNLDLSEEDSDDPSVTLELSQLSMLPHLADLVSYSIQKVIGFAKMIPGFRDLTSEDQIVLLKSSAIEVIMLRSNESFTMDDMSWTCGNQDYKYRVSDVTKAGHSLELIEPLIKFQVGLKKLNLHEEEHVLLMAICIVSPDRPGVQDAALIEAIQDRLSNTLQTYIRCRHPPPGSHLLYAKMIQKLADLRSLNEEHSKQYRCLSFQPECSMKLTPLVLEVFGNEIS
Chain of Peroxisome proliferator-activated receptor delta (Homo sapiens) (Q03181 whole entry, looked up): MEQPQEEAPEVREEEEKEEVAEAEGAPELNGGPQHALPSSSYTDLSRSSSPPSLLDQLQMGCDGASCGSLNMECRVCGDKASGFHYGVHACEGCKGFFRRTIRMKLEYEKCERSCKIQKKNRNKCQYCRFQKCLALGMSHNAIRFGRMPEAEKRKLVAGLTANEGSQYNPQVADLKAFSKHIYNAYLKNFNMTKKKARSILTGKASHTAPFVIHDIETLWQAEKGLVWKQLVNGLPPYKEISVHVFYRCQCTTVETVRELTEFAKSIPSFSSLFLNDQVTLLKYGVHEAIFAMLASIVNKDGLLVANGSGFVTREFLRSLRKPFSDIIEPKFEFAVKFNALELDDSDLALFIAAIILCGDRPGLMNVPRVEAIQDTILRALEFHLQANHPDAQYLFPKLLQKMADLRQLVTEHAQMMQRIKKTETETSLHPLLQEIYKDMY
Chain of Bile acid receptor (Homo sapiens) (Q96RI1 whole entry, looked up): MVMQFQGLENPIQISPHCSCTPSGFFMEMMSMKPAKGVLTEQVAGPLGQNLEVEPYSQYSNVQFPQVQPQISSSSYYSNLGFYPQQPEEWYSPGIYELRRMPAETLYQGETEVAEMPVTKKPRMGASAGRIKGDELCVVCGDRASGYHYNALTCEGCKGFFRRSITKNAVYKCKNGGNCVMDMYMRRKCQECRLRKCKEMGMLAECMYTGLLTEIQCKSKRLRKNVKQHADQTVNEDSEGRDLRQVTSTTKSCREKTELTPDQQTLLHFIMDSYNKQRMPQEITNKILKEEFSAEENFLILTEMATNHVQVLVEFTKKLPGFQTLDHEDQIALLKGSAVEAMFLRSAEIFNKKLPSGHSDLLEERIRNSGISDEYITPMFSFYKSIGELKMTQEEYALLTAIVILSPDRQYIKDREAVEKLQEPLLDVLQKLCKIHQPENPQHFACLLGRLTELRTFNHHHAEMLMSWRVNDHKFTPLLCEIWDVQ

CC1(C)[C@H]2CC[C@]1(C)[C@H](O)C2
not listed: [13] | [14] | [15] | [16] | [17] | [18] | [19] | [20]
inactive: all other assays above

CCCCCCCCCC(=O)OCC
not listed: [18] | [19] | [20]
inactive: all other assays above

C1CCC2OC2C1 (configuration not stated)
not listed: [5] | [19] | [20]
inactive: all other assays above

C=CC[N+]1([C@H]2C[C@H]3[C@@H]4CC[C@H]5C[C@H](OC(C)=O)[C@@H](N6CCCCC6)C[C@]5(C)[C@H]4CC[C@]3(C)[C@H]2OC(=O)CC)CCCCC1
not listed: [19] | [20]
inactive: all other assays above

c1ccc(OCc2ccc(CCCN3CCOCC3)cc2)cc1
not listed: [18] | [19] | [20]
inactive: all other assays above

CN1CCN(C2=Nc3ccccc3Sc3ccc(Cl)cc32)CC1
not listed: [4] | [12] | [14] | [20]
inactive: all other assays above

Oc1ccc2c(c1)OCO2
not listed: [2] | [13] | [15] | [16] | [18] | [19] | [20]
inactive: all other assays above

CC(C)(C)c1cc(CO)cc(C(C)(C)C)c1O
not listed: [2] | [5] | [13] | [16] | [18] | [19]
inactive: all other assays above

COC(Cc1ccccc1)OC
not listed: [2] | [13] | [16] | [17] | [18] | [19] | [20]
inactive: all other assays above
